# Measured values reported in PubChem BioAssay (NCI).
# Compounds without any hit were thinned out: in the full panel of roughly 83,000, 20% have a hit.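 Single-dose data. Exposure time 48 hours. Values below 10 considered active.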 Calls of active or inactive are those of the source.
# Test system: MDA-MB-435 melanoma
# Experiment: NCI-60 one-dose screen, 48 h (100 = growth as untreated, 0 = no growth, -100 = all killed)
# Conditions: 10 µM
# Description: Growth inhibition of the MDA-MB-435 human Melanoma tumor cell line is measured as a screen for anti-cancer activity. Cells are grown in 96 well plates and exposed to the test compound for 48 hours. Compounds are tested at a single concentration, which is 10^-5 M for most compounds. The reported endpoint is percent growth (GI% or GIPRCNT), where numbers from 0 - 100% represent growth inhibition, and numbers from -100% - 0 represent cell death. For example, a value of 40 represents 60% growth inhibition. A value of 0 means no net growth occurred over the course of the experiment. A value of -40 indicates 40% of cells at the beginning of the experiment died by the end of the experiment. A value of -100 means all cells are dead at the end of the experiment.
# NCI-60 Human Tumor Cell Lines Screen was performed using the standard one-dose NCI protocol, which is described in more detail at https://dtp.cancer.gov/discovery_development/nci-60/default.htm.
# Compounds with GIPRCNT values below 10 were considered active. Activity score was based on GIPRCNT using the following formula: […]
# Score is 0 for GIPRCNT values of 100 or above, 50 for GIPRCNT values of 0, and 100 for GIPRCNT values of -100.
row,Compound,growth
1,OC[C@H]1OC([S-])[C@H](O)[C@@H](O)[C@@H]1O.[Au+] (stereo not given in full),83.3% (inactive)
2,CCCCC1(O)CCCCC1,106% (inactive)
3,CS(=O)(=O)c1nccc(-c2c(-c3cccc(OCc4ccc(F)cc4)c3)nc3sccn23)n1,81.3% (inactive)
4,CS(=O)(=O)c1nccc(-c2c(-c3cccc(OCCc4ccccc4)c3)nc3sccn23)n1,104% (inactive)
5,O=C(N/N=C/c1cc([N+](=O)[O-])ccc1O)c1cccc2ccccc12,57.1% (inactive)
6,CN(C)CCN(Cc1ccccc1)c1ccc2ccccc2n1,94.4% (inactive)
7,CC(C)C1=C(O)C2=C(C(=O)C1=O)[C@@]1(C)CCCC(C)(C)[C@@H]1CC2,75.4% (inactive)
8,c1ccc2c(c1)Cc1ccccc1N2CCN1CCCCC1,106% (inactive)
9,Cc1ccc(S(=O)(=O)N(C)CCCCCC(=O)O)cc1,105% (inactive)
10,CCOC(=O)c1cc(C(=O)c2ccc(Cl)cc2)n2ccc(-c3cc[n+](CC(=O)c4ccc(OC)cc4)cc3)cc12,75.5% (inactive)
11,CCN1CC(CCN2CCOCC2)C(C(c2ccccc2)c2ccccc2)C1=O (stereo not given),99.3% (inactive)
12,CCN1CCN(CCC(=O)Nc2cccc(-n3cc(-c4ccncc4)c(-c4ccc(Cl)c(OC)c4)n3)c2)CC1,-47% (active)
13,COc1ccc(-c2n[nH]nc2-c2cc(OC)c3c(c2OC)OCO3)cc1,-12.3% (active)
14,COc1ccc(Cl)cc1Nc1nc(C(F)(F)F)ccc1C(=O)N/N=C/c1cc(OC)c(OC)c(OC)c1,37.1% (inactive)
15,CN(C)c1nc(N)c2nccnc2n1,106% (inactive)
16,Cc1ccc(/C=C2/C(=O)N(C)c3ccc(S(=O)(=O)Nc4ccc(C(C)(C)C)cc4)cc32)s1,83.1% (inactive)
17,COc1ccc(Cc2cnc(N)nc2N)cc1OC,107% (inactive)
18,CC(C)(C)OC(=O)CN1CCc2c(sc3ncnc(N/N=C/c4cccc5ccccc45)c23)C1,27.6% (inactive)
19,CCn1cc(CNc2ccc(C(=O)Nc3ccc4ccccc4c3)cc2)c(C)n1,25.6% (inactive)
20,COc1ccc2c(c1)CC=C1[C@@H]2CC[C@]2(C)C(=O)/C(=N/O)C[C@@H]12,90.5% (inactive)

row,Compound,growth
1,Cc1cc(Cl)ccc1Nc1nc(C(F)(F)F)ccc1C(=O)N/N=C/c1c(Cl)cccc1Cl,10.5% (inactive)
2,O=C1C=C(Nc2cccc(Br)c2)c2ccccc2C1=O,-25.2% (active)
3,COc1cc(C(=O)/C(C)=C/c2c[nH]c3ccccc23)cc(OC)c1OC,5.74% (active)
4,COc1ccccc1-n1c(-c2sc(NC(C)=O)nc2C)n[nH]c1=S,105% (inactive)
5,COc1ccc2nc3cc(Cl)ccc3c(N)c2c1,-74.2% (active)
6,O=C(c1ccccc1)N(C(=O)c1ccccc1)N1CCCC1,116% (inactive)
7,COc1cc(CNC(=O)C2CSC3(C)c4ccccc4C(=O)N23)cc(OC)c1OC (stereo not given),105% (inactive)
8,CC(C)c1ccc(C(C)C(=O)N(CC2=C(C(C)c3ccccn3)c3ccccc3C2)C(C)C)cc1 (stereo not given),44.1% (inactive)
9,O=C(CCCSc1nc(-c2ccccc2)cc(-c2ccc(Cl)cc2)n1)NO,21.9% (inactive)
10,Nc1cc(Br)c(-c2nn3c(CCC(=O)c4nc5ccccc5[nH]4)nnc3s2)c(Br)c1,90.5% (inactive)
11,COc1nc2c(c(=O)n1C)CN(c1ccccc1)C(=O)C(C)N2 (stereo not given),103% (inactive)
12,Cc1n[nH]c(C)c1N=Nc1cccc2c1C(=O)c1ccccc1C2=O,107% (inactive)
13,CC(C)(C)OC(=O)CN1CCc2c(sc3ncnc(N/N=C/c4ccccc4Br)c23)C1,80.5% (inactive)
14,CN1CCN(CC(=O)Nc2cccc(-n3cc(-c4ccncc4)c(-c4ccc(Cl)c(O)c4)n3)c2)CC1,-47.5% (active)
15,C=CCn1c(SCC(=O)Nc2ccc(C(=O)/C=C/c3ccc(Cl)cc3)cc2)nnc1-c1cc(-c2ccccc2)nc2ccccc12,77.9% (inactive)
16,COc1ccc(C(=O)CC(CC(=O)c2ccc(OC)cc2)c2c(C)nn(-c3ccccc3)c2Cl)cc1,91.9% (inactive)
17,O=c1[nH]c(=O)n(C2C[C@H](O)[C@@H](CO)O2)cc1C(F)(F)F (stereo not given in full),102% (inactive)
18,O=C1c2ccccc2C(=O)c2c1ccc(C(Br)Br)c2[N+](=O)[O-],81.5% (inactive)
19,Cc1ccc(C2NC(=S)N3C(c4ccc(C)cc4)NC(=S)N23)cc1 (stereo not given),-35% (active)
20,Nc1nc(N)c(N)c(Nc2ccc(CCO)cc2)n1,104% (inactive)
